According to the supplement of paper PMC8728848:
Shown is part of a subset that was picked to be rich in the strongest signals.

What was measured:
Assay in all cases: glycan array binding signal (z-score within array); higher = stronger binding
Conditions in all cases: glycan notation: IUPAC condensed, linker removed
[1] = biological target: Fuc(a1-2)Gal(b1-4)GlcNAc(b1-2)Man
Procedure, shortened: (§1)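 Columns mapping to the same glycan were averaged after glycan names were converted to IUPAC-condensed notation. The data come from 3228 arrays in the Consortium for Functional Glycomics database, limited to those with an available protein sequence. Binding is reported as a within-array Z-score averaged across arrays of one protein sequence and across linkers.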

[2] = biological target: Fuc(a1-2)Gal(b1-4)[Fuc(a1-3)]GlcNAc(b1-2)[Fuc(a1-2)Gal(b1-4)[Fuc(a1-3)]GlcNAc(b1-4)]Man(a1-3)[Fuc(a1-2)Gal(b1-4)[Fuc(a1-3)]GlcNAc(b1-2)Man(a1-6)]Man(b1-4)GlcNAc(b1-4)GlcNAc
Procedure, shortened: as §1

[3] = biological target: Fuc(a1-2)Gal6S(b1-4)Glc6S
Procedure, shortened: as §1

[4] = biological target: Fuc(a1-2)[Gal(a1-3)]Gal(b1-3)GalNAc
Procedure, shortened: as §1

[5] = biological target: Fuc(a1-2)[Gal(a1-3)]Gal(b1-4)GlcNAc(b1-2)Man(a1-3)[Fuc(a1-2)[Gal(a1-3)]Gal(b1-4)GlcNAc(b1-2)Man(a1-6)]Man(b1-4)GlcNAc(b1-4)[Fuc(a1-6)]GlcNAc
Procedure, shortened: as §1

[6] = biological target: Fuc(a1-2)[Gal(a1-4)]Gal(b1-4)GlcNAc
Procedure, shortened: as §1

[7] = biological target: Fuc(a1-2)[GalNAc(a1-3)]Gal(b1-4)GlcNAc(b1-6)GalNAc
Procedure, shortened: as §1

[8] = biological target: Fuc(a1-3)[Gal(b1-4)]GlcNAc
Procedure, shortened: as §1

[9] = biological target: Fuc(a1-3)[Gal(b1-4)]GlcNAc(b1-3)Gal(b1-4)[Fuc(a1-3)]GlcNAc
Procedure, shortened: as §1

[10] = biological target: Fuc(a1-3)[Gal(b1-4)]GlcNAc(b1-3)Gal(b1-4)[Fuc(a1-3)]GlcNAc(b1-3)Gal(b1-4)[Fuc(a1-3)]GlcNAc
Procedure, shortened: as §1

[11] = biological target: Fuc(a1-3)[Gal(b1-4)]GlcNAc(b1-4)Gal(b1-4)[Fuc(a1-3)]GlcNAc(b1-4)Gal(b1-4)[Fuc(a1-3)]GlcNAc
Procedure, shortened: as §1

[12] = biological target: Fuc(a1-4)GlcNAc
Procedure, shortened: as §1

[13] = biological target: Gal(a1-3)Gal(b1-3)[Fuc(a1-4)]GlcNAc(b1-2)Man(a1-3)[Gal(a1-3)Gal(b1-3)[Fuc(a1-4)]GlcNAc(b1-2)Man(a1-6)]Man(b1-4)GlcNAc(b1-4)GlcNAc
Procedure, shortened: as §1

[14] = biological target: Gal(a1-3)[Gal(a1-4)]Gal(b1-4)GlcNAc
Procedure, shortened: as §1

[15] = biological target: Gal(a1-4)Gal(b1-3)GlcNAc(b1-2)Man(a1-3)[Gal(a1-4)Gal(b1-3)GlcNAc(b1-2)Man(a1-6)]Man(b1-4)GlcNAc(b1-4)GlcNAc
Procedure, shortened: as §1

[16] = biological target: Gal(b1-3)Gal
Procedure, shortened: as §1

[17] = biological target: Gal(b1-3)GalNAc
Procedure, shortened: as §1

[18] = biological target: Gal(b1-3)[Neu5Ac(a2-6)]GalNAc
Procedure, shortened: as §1

[19] = biological target: Gal(b1-3)[Neu5Ac(a2-6)]GlcNAc(b1-4)Gal(b1-4)Glc
Procedure, shortened: as §1

[20] = biological target: Gal(b1-4)GlcNAc(b1-2)Man(a1-3)[Gal(b1-4)GlcNAc(b1-2)Man(a1-6)][Gal(b1-4)GlcNAc(b1-4)]Man(b1-4)GlcNAc(b1-4)[Fuc(a1-6)]GlcNAc
Procedure, shortened: as §1

[21] = biological target: Gal(b1-4)GlcNAc(b1-2)Man(a1-3)[Man(a1-6)]Man(b1-4)GlcNAc(b1-4)GlcNAc
Procedure, shortened: as §1

[22] = biological target: Gal(b1-4)GlcNAc(b1-3)Gal(b1-4)GlcNAc(b1-2)Man(a1-3)[Gal(b1-4)GlcNAc(b1-3)Gal(b1-4)GlcNAc(b1-2)Man(a1-6)]Man(b1-4)GlcNAc(b1-4)GlcNAc
Procedure, shortened: as §1

[23] = biological target: Gal(b1-4)GlcNAc(b1-3)Gal(b1-4)GlcNAc(b1-3)Gal(b1-4)GlcNAc(b1-2)Man(a1-3)[Gal(b1-4)GlcNAc(b1-3)Gal(b1-4)GlcNAc(b1-3)Gal(b1-4)GlcNAc(b1-2)Man(a1-6)]Man(b1-4)GlcNAc(b1-4)GlcNAc
Procedure, shortened: as §1

[24] = biological target: Gal(b1-4)GlcNAc(b1-3)Gal(b1-4)GlcNAc(b1-3)Gal(b1-4)GlcNAc(b1-3)Gal(b1-4)GlcNAc(b1-3)Gal(b1-4)GlcNAc(b1-2)Man(a1-3)[Gal(b1-4)GlcNAc(b1-3)Gal(b1-4)GlcNAc(b1-3)Gal(b1-4)GlcNAc(b1-3)Gal(b1-4)GlcNAc(b1-3)Gal(b1-4)GlcNAc(b1-2)Man(a1-6)]Man(b1-4)GlcNAc(b1-4)GlcNAc
Procedure, shortened: as §1

[25] = biological target: Gal(b1-4)GlcNAc(b1-3)[Fuc(a1-3)GlcNAc(b1-6)]Gal(b1-4)Glc
Procedure, shortened: as §1

[26] = biological target: Gal6S(b1-4)Glc
Procedure, shortened: as §1

[27] = biological target: GalNAc(b1-4)GlcNAc(b1-2)Man(a1-3)[GalNAc(b1-4)GlcNAc(b1-2)Man(a1-6)]Man(b1-4)GlcNAc(b1-4)GlcNAc
Procedure, shortened: as §1

[28] = biological target: GalNAc(b1-6)GalNAc
Procedure, shortened: as §1

[29] = biological target: GalNAc6S(b1-4)GlcNAc
Procedure, shortened: as §1

[30] = biological target: Glc(a1-6)Glc(a1-6)Glc(a1-6)Glc
Procedure, shortened: as §1

[31] = biological target: GlcNAc(a1-4)Gal(b1-3)GlcNAc
Procedure, shortened: as §1

[32] = biological target: GlcNAc(b1-2)Man(a1-3)[GlcNAc(b1-4)][GlcNAc(b1-2)Man(a1-6)]Man(b1-4)GlcNAc(b1-4)[Fuc(a1-6)]GlcNAc
Procedure, shortened: as §1

[33] = biological target: GlcNAc(b1-3)Gal(b1-4)GlcNAc
Procedure, shortened: as §1

[34] = biological target: GlcNAc(b1-3)Gal(b1-4)GlcNAc(b1-6)[GlcNAc(b1-3)Gal(b1-3)]GalNAc
Procedure, shortened: as §1

[35] = biological target: GlcNAc(b1-3)[GlcNAc(b1-6)]GalNAc
Procedure, shortened: as §1

[36] = biological target: GlcNAc(b1-6)GalNAc
Procedure, shortened: as §1

[37] = biological target: Kdn(a2-3)Gal(b1-4)[Fuc(a1-3)]GlcNAc
Procedure, shortened: as §1

[38] = biological target: Neu5Ac(a2-3)Gal(b1-4)GlcNAc(b1-3)Gal(b1-4)GlcNAc(b1-3)Gal(b1-4)GlcNAc(b1-2)Man(a1-3)[Neu5Ac(a2-3)Gal(b1-4)GlcNAc(b1-3)Gal(b1-4)GlcNAc(b1-3)Gal(b1-4)GlcNAc(b1-2)Man(a1-6)]GalNAc
Procedure, shortened: as §1

[39] = biological target: Neu5Ac(a2-3)Gal(b1-4)GlcNAc(b1-3)Gal(b1-4)GlcNAc(b1-3)GalNAc
Procedure, shortened: as §1

[40] = biological target: Neu5Ac(a2-3)Gal(b1-4)[Fuc(a1-3)]GlcNAc(b1-2)Man
Procedure, shortened: as §1

[41] = biological target: Neu5Ac(a2-6)Gal(b1-4)GlcNAc(b1-2)Man(a1-3)[GlcNAc(b1-2)Man(a1-6)]Man(b1-4)GlcNAc(b1-4)GlcNAc
Procedure, shortened: as §1

[42] = biological target: Neu5Ac(a2-6)Gal(b1-4)GlcNAc(b1-2)Man(a1-3)[GlcNAc(b1-4)][Neu5Ac(a2-6)Gal(b1-4)GlcNAc(b1-2)Man(a1-6)]Man(b1-4)GlcNAc(b1-4)GlcNAc
Procedure, shortened: as §1

[43] = biological target: Neu5Ac(a2-6)Gal(b1-4)GlcNAc(b1-2)Man(a1-3)[Neu5Ac(a2-3)Gal(b1-4)GlcNAc(b1-2)Man(a1-6)]Man(b1-4)GlcNAc(b1-4)GlcNAc
Procedure, shortened: as §1

[44] = biological target: Neu5Ac9Ac(a2-3)Gal(b1-4)GlcNAc
Procedure, shortened: as §1

[45] = biological target: Neu5Gc(a2-3)Gal(b1-4)[Fuc(a1-4)]GlcNAc
Procedure, shortened: as §1

B1: MGL1 (Mus musculus), P49300 (protein)
chain: MIYENLQNSRIEEKTQEPGKAPSQSFLWRILSWTHLLLFSLGLSLLLLVVVSVIGSQNSQLRRDLGTLRATLDNTTSKIKAEFQSLDSRADSFEKGISSLKVDVEDHRQELQAGRDLSQKVTSLESTVEKREQALKTDLSDLTDHVQQLRKDLKALTCQLANLKNNGSEVACCPLHWTEHEGSCYWFSESEKSWPEADKYCRLENSHLVVVNSLEEQNFLQNRLANVVSWIGLTDQNGPWRWVDGTDFEKGFKNWAPLQPDNWFGHGLGGGEDCAHITTGGPWNDDVCQRTFRWICEMKLAKES
glycan array binding signal (z-score) [1]: 0.007 | glycan array binding signal (z-score) [2]: 0.824 | glycan array binding signal (z-score) [3]: 0.081 | glycan array binding signal (z-score) [4]: -0.265 | glycan array binding signal (z-score) [5]: -1.16 | glycan array binding signal (z-score) [6]: 1.45 | glycan array binding signal (z-score) [7]: 0.044 | glycan array binding signal (z-score) [8]: 5.46 | glycan array binding signal (z-score) [9]: 3.95 | glycan array binding signal (z-score) [10]: 5.1 | glycan array binding signal (z-score) [11]: 9.12 | glycan array binding signal (z-score) [12]: 0.064 | glycan array binding signal (z-score) [13]: -0.177 | glycan array binding signal (z-score) [14]: 1.06 | glycan array binding signal (z-score) [15]: 2.41 | glycan array binding signal (z-score) [16]: -0.039 | glycan array binding signal (z-score) [17]: -0.112 | glycan array binding signal (z-score) [18]: -0.361 | glycan array binding signal (z-score) [19]: 0.273 | glycan array binding signal (z-score) [20]: 3.48 | glycan array binding signal (z-score) [21]: 0.201 | glycan array binding signal (z-score) [22]: 2.62 | glycan array binding signal (z-score) [23]: 3.01 | glycan array binding signal (z-score) [24]: 2.31 | glycan array binding signal (z-score) [25]: 4.54 | glycan array binding signal (z-score) [26]: 0.208 | glycan array binding signal (z-score) [27]: 0.218 | glycan array binding signal (z-score) [28]: -0.374 | glycan array binding signal (z-score) [29]: 0.509 | glycan array binding signal (z-score) [30]: -0.085 | glycan array binding signal (z-score) [31]: 0.26 | glycan array binding signal (z-score) [32]: 0.417 | glycan array binding signal (z-score) [33]: 0.138 | glycan array binding signal (z-score) [34]: -0.907 | glycan array binding signal (z-score) [35]: -0.368 | glycan array binding signal (z-score) [36]: 0.042 | glycan array binding signal (z-score) [37]: 0.025 | glycan array binding signal (z-score) [38]: 3.39 | glycan array binding signal (z-score) [39]: -0.308 | glycan array binding signal (z-score) [40]: -0.66 | glycan array binding signal (z-score) [41]: -0.089 | glycan array binding signal (z-score) [42]: -0.48 | glycan array binding signal (z-score) [43]: -0.988 | glycan array binding signal (z-score) [44]: -0.495 | glycan array binding signal (z-score) [45]: -0.153
